Reference: PubChem BioAssay (Tox21)
Results filed as inconclusive are left out. Activity calls are given as the source filed them. Unless noted, calls come from the whole dose curve; as a rule, active = well fitted curve in the direction sought with a large enough effect in the repeat runs; inconclusive = weak or mixed curves; inactive = no such curve, though single readings can be large; an effect the other way counts as inactive or inconclusive.

Columns and labels:
[1] = qHTS assay for small molecule agonists of the p53 signaling pathway (AID 651631; calls by dose curve; note: nearly all actives have a fitted effect of over 15% in size)
In short: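 Stably transfected HCT-116 cells (beta-lactamase behind p53 response elements) get compounds after a 5 h settling period; 16 h later at 37 °C, FRET substrate is loaded and fluorescence read after 2 h.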

[2] = qHTS assay for small molecules that induce genotoxicity in human embryonic kidney cells expressing luciferase-tagged ATAD5 (AID 651632); note: nearly all actives have a fitted effect of over 15% in size
In short: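 HEK293T cells carrying a luciferase reporter tagged to ATAD5 were exposed to compound or DMSO vehicle for 16 hr at 37C, 5% CO2. Amplite was added, and after 30 min at room temperature luciferase activity was read as a marker of ATAD5 induction.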

[3] = qHTS assay for small molecule agonists of the p53 signaling pathway - cell viability (AID 651633; calls by dose curve;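 note: p53RE-bla HCT reporter cells with a stable beta-lactamase p53 reporter; series mostly up to about 83 µM; nearly all actives have a fitted effect of over 30% in size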)
In short: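 p53RE-bla cells, seeded at 4,000 per well and rested 5 h at 37 C/5% CO2, received compounds in DMSO for 16 h at 37 C. CellTiter-Glo was then added, and luminescence was read after 30 min at room temperature to gauge cytotoxicity.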

[4] = qHTS assay for small molecules that induce genotoxicity in human embryonic kidney cells expressing luciferase-tagged ATAD5 - cell viability (AID 651634; calls by dose curve; note: nearly all actives have a fitted effect of over 25% in size)
In short: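 HEK293T cells expressing luciferase-tagged ATAD5 were exposed to compound or DMSO for 15.5 hr at 37C, 5% CO2. Viability was then read as live-cell protease activity by CellTiter-Fluor fluorescence after 30 min at 37C.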

[5] = qHTS assay for small molecule disruptors of the mitochondrial membrane potential - cell viability (AID 720634; calls by dose curve;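 note: human HepG2 liver cancer cells; series mostly up to about 83 µM; nearly all actives have a fitted effect of over 20% in size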)
In short: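 HepG2 cells seeded overnight at 37 C, then exposed to compound or DMSO for 1 hr at 37 C, 5% CO2. m-MPI dye added, then CellTiter-Glo for 30 min at room temperature; viability read as ATP luminescence.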

[6] = qHTS assay for small molecule disruptors of the mitochondrial membrane potential (AID 720635)
In short: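 HepG2 cells (2,000/well) attached overnight at 37C, then took compound for 1 hr at 37C, 5% CO2. Mito-MPS dye was added for 30 min; fluorescence was read at 490/535 nm (monomers) and 540/590 nm (aggregates).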

[7] = qHTS assay to test for compound auto fluorescence at 590 nm (red) in HepG2 cells (AID 720674)
In short: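 Rose Bengal sodium served as the red fluorophore standard. HepG2 monolayers (overnight attachment, MEM with 10% FBS) were exposed to test compounds for 1 hr at 37 C and read at Ex 540/Em 590 nm.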

[8] = qHTS assay to test for compound auto fluorescence at 535 nm (green) in HepG2 cells (AID 720675)
[9] = qHTS assay to test for compound auto fluorescence at 460 nm (blue) in HEK293 cells (AID 720678)
In short: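 Auto fluorescence in the blue band was quantified as triamterene equivalency. HEK293 cells were seeded at 2,000/well, dosed after a 4-5 hr attachment, and kept overnight at 37C before the 405/460 nm reading.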

[10] = qHTS assay to test for compound auto fluorescence at 590 nm (red) in HEK293 cells (AID 720679)
In short: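 Autofluorescence equivalency to Rose Bengal sodium, 540/590nm, in HEK293 cells exposed overnight to 23 nL compound per well.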

[11] = qHTS assay to test for compound auto fluorescence at 535 nm (green) in HEK293 cells (AID 720680)
[12] = qHTS assay to test for compound auto fluorescence at 460 nm (blue) in HEK293 cell free culture (AID 720681)
In short: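 Test compounds were pinned into cell-free culture medium (DMEM with 10% FBS) and fluorescence was read directly at Ex/Em 405/460 nm. Signals were expressed as fluorescence equivalents of triamterene, with DMSO vehicle as control.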

[13] = qHTS assay to test for compound auto fluorescence at 535 nm (green) in HEK293 cell free culture (AID 720682)
In short: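 Using fluorescein as calibrant, autofluorescence was quantified at 485/535 nm in cell-free DMEM containing 10% FBS after pintool addition of compound or vehicle.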

[14] = qHTS assay to test for compound auto fluorescence at 590 nm (red) in HEK293 cell free culture (AID 720683)
In short: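 Tox21 10K library compounds were pinned into cell-free DMEM with 10% FBS and fluorescence was read at excitation 540 nm. Activity is expressed as Rose Bengal sodium equivalency.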

[15] = qHTS assay to test for compound auto fluorescence at 590 nm (red) in HepG2 cell free culture (AID 720684)
In short: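 Measured in medium alone (MEM containing 10% FBS) following pintool addition of compound; emission at 590 nm with 540 nm excitation, referenced to Rose Bengal sodium.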

[16] = qHTS assay to test for compound auto fluorescence at 460 nm (blue) in HepG2 cell free culture (AID 720685)
In short: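 Compound (23 nL) or DMSO pinned into cell-free MEM with 10% FBS; blue fluorescence read at 405/460 nm excitation/emission, expressed as auto-fluorescence equivalency to triamterene.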

[17] = qHTS assay to test for compound auto fluorescence at 535 nm (green) in HepG2 cell free culture (AID 720686)
[18] = qHTS assay to test for compound auto fluorescence at 460 nm (blue) in HepG2 cells (AID 720687)
In short: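 Cells (2,000/well in MEM with 10% FBS) attached overnight at 37 C, then were exposed to compound or DMSO for 1 hr at 37 C, 5% CO2. Fluorescence read at Ex/Em 405/460 nm, expressed as triamterene-equivalent signal.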

[19] = biological target: Glucocorticoid receptor (Homo sapiens) (UniProt P04150); assay: qHTS assay to identify small molecule agonists of the glucocorticoid receptor (GR) signaling pathway (AID 720691; active = well fitted activation curve with a large enough effect in the signal ratio in the repeat runs, not every such curve was filed as active; the % refers to the signal ratio)
Chain of Glucocorticoid receptor (Homo sapiens) (P04150 whole entry, looked up): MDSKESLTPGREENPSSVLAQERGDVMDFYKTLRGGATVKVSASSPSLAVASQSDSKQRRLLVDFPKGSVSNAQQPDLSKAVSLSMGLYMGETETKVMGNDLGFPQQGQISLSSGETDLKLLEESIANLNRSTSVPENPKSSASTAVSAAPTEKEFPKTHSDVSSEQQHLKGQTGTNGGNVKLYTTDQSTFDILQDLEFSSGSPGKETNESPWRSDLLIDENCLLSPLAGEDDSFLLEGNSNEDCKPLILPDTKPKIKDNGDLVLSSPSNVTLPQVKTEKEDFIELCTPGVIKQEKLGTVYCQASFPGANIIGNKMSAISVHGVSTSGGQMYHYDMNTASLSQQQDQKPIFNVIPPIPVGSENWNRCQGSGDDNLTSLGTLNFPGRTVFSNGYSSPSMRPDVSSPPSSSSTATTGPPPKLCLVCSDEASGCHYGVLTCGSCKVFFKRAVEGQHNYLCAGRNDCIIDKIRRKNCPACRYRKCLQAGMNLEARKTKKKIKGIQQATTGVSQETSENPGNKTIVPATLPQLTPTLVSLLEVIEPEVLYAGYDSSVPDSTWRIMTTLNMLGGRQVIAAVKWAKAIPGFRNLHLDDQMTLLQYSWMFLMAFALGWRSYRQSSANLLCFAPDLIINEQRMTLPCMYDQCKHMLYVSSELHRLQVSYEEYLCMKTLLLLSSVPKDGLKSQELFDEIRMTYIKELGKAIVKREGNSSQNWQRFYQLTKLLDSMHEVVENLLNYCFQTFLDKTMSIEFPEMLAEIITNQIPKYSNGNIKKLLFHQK
In short: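 GR-bla HeLa cells (beta-lactamase reporter under glucocorticoid response element) were plated 4 h at 37 C/5% CO2, given compounds in DMSO, and incubated 18 h at 37 C. LiveBLAzer B/G FRET substrate was added for 2 h at room temperature, then fluorescence intensity read.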

[20] = biological target: Glucocorticoid receptor (Homo sapiens) (UniProt P04150); assay: qHTS assay to identify small molecule antagonists of the glucocorticoid receptor (GR) signaling pathway (AID 720692; active = well fitted inhibition curve with a large enough effect in the signal ratio in the repeat runs, not every such curve was filed as active; the % refers to the signal ratio)
In short: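 GR-bla HeLa cells (beta-lactamase reporter under glucocorticoid response element) were pre-plated 4 h at 37 C, treated with compounds plus 5 nM dexamethasone (final) for 18 h, then read by LiveBLAzer B/G FRET fluorescence after 2 h.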

Measured: Potency

NC[C@H]1O[C@H](O[C@H]2[C@H](O)[C@@H](O[C@H]3O[C@H](CO)[C@@H](O)[C@H](N)[C@H]3O)[C@H](N)C[C@@H]2N)[C@H](N)[C@@H](O)[C@@H]1O
inactive: [1] | [2] | [3] | [4] | [5] | [6] | [7] | [8] | [9] | [10] | [11] | [12] | [13] | [14] | [15] | [16] | [17] | [18] | [19] | [20]

CCCCN(CCCC)CCCCCCN(CCCC)CCCC
inactive: [1] | [2] | [3] | [4] | [5] | [6] | [7] | [8] | [9] | [10] | [11] | [12] | [13] | [14] | [15] | [16] | [17] | [18]

COC(=O)c1ccc(C(=O)O)cc1
inactive: [1] | [2] | [3] | [4] | [5] | [6] | [7] | [8] | [9] | [10] | [11] | [12] | [13] | [14] | [15] | [16] | [17] | [18] | [19] | [20]

CC(C)(C)OC(=O)c1ccccc1C(=O)O
inactive: [1] | [2] | [3] | [4] | [5] | [6] | [7] | [8] | [9] | [10] | [11] | [12] | [13] | [14] | [15] | [16] | [17] | [18]

CN(C)CCc1c[nH]c2ccc(CS(=O)(=O)N3CCCC3)cc12
inactive: [1] | [2] | [3] | [4] | [5] | [6] | [7] | [8] | [9] | [10] | [11] | [12] | [13] | [14] | [15] | [16] | [17] | [18]

C[C@]12C=CC(=O)C=C1[C@@H](F)C[C@@H]1[C@@H]2[C@@H](O)C[C@@]2(C)[C@H]1CC[C@]2(O)C(=O)CO
inactive: [1] | [2] | [3] | [4] | [5] | [6] | [7] | [8] | [9] | [10] | [11] | [12] | [13] | [14] | [16] | [17] | [18]

CCCC(=O)OC
inactive: [1] | [2] | [3] | [4] | [5] | [6] | [7] | [8] | [9] | [10] | [11] | [12] | [14] | [15] | [18]

C=COCCCCO
inactive: [1] | [2] | [3] | [4] | [5] | [6] | [7] | [8] | [9] | [10] | [11] | [12] | [14] | [15] | [16] | [18] | [19] | [20]

CCCCCCCOC(C)=O
inactive: [1] | [2] | [3] | [4] | [5] | [6] | [7] | [8] | [9] | [10] | [11] | [12] | [13] | [14] | [16] | [17] | [18]

COC(=O)/C=C(\C)CCC=C(C)C
inactive: [1] | [2] | [3] | [4] | [5] | [6] | [7] | [8] | [9] | [10] | [11] | [12] | [13] | [14] | [15] | [18]

C=CCN1CCc2nc(N)sc2CC1
inactive: [1] | [2] | [3] | [4] | [5] | [6] | [7] | [8] | [9] | [10] | [11] | [12] | [14] | [15] | [16] | [17] | [18] | [19] | [20]

OCCC(F)(F)C(F)(F)C(F)(F)C(F)(F)C(F)(F)C(F)(F)F
inactive: [1] | [2] | [3] | [4] | [5] | [6] | [7] | [8] | [9] | [10] | [11] | [12] | [13] | [14] | [15] | [17] | [18] | [19] | [20]

CCOC(=O)CC
inactive: [1] | [2] | [3] | [4] | [5] | [6] | [7] | [8] | [9] | [10] | [11] | [12] | [14] | [15] | [16] | [17] | [18]

Cc1nc2ccc(Cl)cc2[nH]1
inactive: [1] | [2] | [3] | [4] | [5] | [6] | [7] | [8] | [9] | [10] | [11] | [12] | [13] | [14] | [16] | [17] | [18] | [19] | [20]

O=C(O)COc1ccc2ccccc2c1
inactive: [1] | [2] | [3] | [4] | [5] | [6] | [7] | [8] | [9] | [10] | [11] | [12] | [14] | [15] | [16] | [17] | [18] | [19] | [20]
